# Source: PubChem
# A selection: hits, their analogues and other compounds. The true share with any hit is near 3.8%.
# A549 tox – kills or reduces viability of A549 cells in Nrf2 counter-screen. Potency, µM (series often up to 46 µM), inactives show top-dose activity change, negative = cytotoxicity, usual class: inhibitors. 390,000 tested, 0.16% active. A549 ARE-Fluc cells, CellTiter-Fluor viability, 18-24 h. AID 504648; note: % is set by controls: 0 for no effect and ±100 for the full control effect
#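 Cytotoxicity counterscreen: CellTiter-Fluor fluorescence was measured in A549 ARE_Fluc cells after 18-24 h of compound exposure in a concentration series. The subsequent BugLite luminescent read reports ARE-luciferase activity.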
# ATXN2 expr inh – reduces ATXN2 reporter expression in HEK-293 cells | HEK-293 ATXN2-luciferase reporter, luminescence, 24 h | Potency, µM (titrated, usually from 57 µM), for the others: top-dose activity change, negative = inhibition, usual class: inhibitors | 360,000 tested, 0.72% active; note: % is set by controls: 0 for no effect and ±100 for the full control effect; nearly all actives have a fitted effect of over 55% in size
#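 qHTS (up to 57 uM final) was run with 24 h compound exposure of reporter cells at 37 °C. Each well was multiplexed: SteadyGlo luminescence measured ATXN2-luciferase expression after a fluorogenic Gly-Phe-AFC viability readout (25 uM final).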
# ATXN viability – reduces viability in counter-screen for ATXN expression inhibitors; S2 cells (HEK-293 line with an ATXN2-luciferase reporter) viability, CellTiter-Fluor protease fluorescence, 24 h; Potency, µM (top dose mostly 56.7 µM), most hits filed as cytotoxic; 400,000 tested, 0.49% active; AID 651635; note: nearly all actives have a fitted effect of over 40% in size
# Nrf2 inh – Nrf2 pathway inhibition; Potency, µM (titrated, usually from 46 µM), without a hit: at the top dose activity change, negative = inhibition, usual class: inhibitors; A549 ARE-Fluc reporter, luciferase luminescence, 18-24 h; 360,000 tested, 2.1% active; note: % is set by controls: 0 for no effect and ±100 for the full control effect; nearly all actives have a fitted effect of over 60% in size
#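 Cells were seeded and rested 2 h, then exposed to compounds for 18-24 h. CellTiter-Fluor was read first as a viability measure. BugLite was added 15 min before the final luminescent read of ARE-luciferase activity in A549 cells.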
# HepG2 tox – kills HepG2 cells in TGF-b inhibitor counter-screen; 410,000 tested, 0.76% active; Potency, µM (titrated, usually from 46.1 µM), without a hit: at the top dose activity change, negative = cytotoxicity, most hits filed as cytotoxic; HepG2 CAGA-GFP viability, ATP luminescence, 18 h
#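 HepG2 CAGA-GFP cells (1000/well, DMEM with 1% FBS) received compound, then TGF-beta at 500 pg/mL final, and were incubated 18 hours at 37 degrees C. Viability was read by CellTiter-Glo luminescence. Media-only wells were set as complete cell-killing and DMSO as no toxicity.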
# TGFb SMAD3 inh – TGF-b pathway inhibition | HepG2 CAGA-GFP TGF-b/SMAD3 reporter, GFP fluorescence, 18 h; TGF-beta stimulated, 500 pg/mL final | 410,000 tested, 1.2% active | Potency, µM (doses to about 46.1 µM), without a hit: top-dose activity, negative = inhibition, hits mostly inhibitors | AID 588855; note: % is set by controls: 0 for no effect and ±100 for the full control effect; nearly all actives have a fitted effect of over 65% in size
#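 Per well, imaged GFP fluorescence of HEPG2 CAGA-GFP cells gives the signal; cells get compound, then TGF-beta (500 pg/mL final), 18 h at 37 degrees C; %Activity versus -TGF-beta and +DMSO controls.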
# * marks the source's active call; other numbers are inactive results; i = inactive; ? = inconclusive; . = no result given. Calls come from the whole dose curve; as a rule, active = well fitted curve in the direction sought with a large enough effect; inconclusive = small, poorly fitted or top-dose-only effect, or another doubt; inactive = no such curve, though single readings can be large; an effect the other way counts as inactive or inconclusive. Potency is the fitted concentration of half-maximal effect.
SMILES,A549 tox,ATXN2 expr inh,ATXN viability,Nrf2 inh,HepG2 tox,TGFb SMAD3 inh
Oc1c(C(Nc2ccccn2)c2ccccn2)ccc2cccnc12 (centres undefined),-11%,5µM*,?,?,-16%,-19%
O=C(N/N=C/c1ccc([N+](=O)[O-])o1)c1cc2ccccc2o1,-6%,.,.,0%,-127%,6.3µM*
CC(NCC(O)COc1ccc2ccccc2c1)c1ccccc1 (centres undefined),4%,18µM*,?,6%,11µM*,?
C=CCC[C@@H](Cc1ccc(F)cc1)C(=O)OC[C@H](Cc1c[nH]c2ccccc12)NC(=O)[C@@H](CC=C)CC(=O)NCCO,0%,?,.,9%,-54%,?
Cc1ccc(C2c3c(-c4ccccc4O)n[nH]c3C(=O)N2Cc2ccncc2)cc1 (centres undefined),-12%,-29%,?,-15%,-52%,-19%
COc1ccc(C(=O)Nc2cccc(S(=O)(=O)N3CCCC3)c2)cc1S(=O)(=O)N1CCOCC1,-7%,-20%,i,-18%,-7%,-3%
Nc1c(C(=O)NCCN2CCOCC2)c2nc3ccccc3nc2n1CCc1ccccc1,-7%,?,.,15µM*,-38%,-16%
Cc1ccccc1-c1cnc(C(O)c2ccc(Cl)c(F)c2)[nH]1 (centres undefined),.,3%,i,.,3.2µM*,-21%
CCOc1ccccc1Nc1sc(C(=O)c2ccccc2)c(N)c1C(=O)Nc1ccc(F)cc1,-8%,0%,i,.,-33%,14µM*
CCOc1ccc(C(=O)Nc2ccc(NC(=O)c3ccco3)c(Cl)c2)cc1Cl,?,?,?,21µM*,-9%,-9%
CCOC(=O)NC(=O)CSc1nnnn1-c1ccc(Cl)cc1,-1%,-4%,i,2%,-1%,-2%
COc1ccccc1CNC(=O)Nc1nc(C(N)CCc2ccccc2)cs1 (centres undefined),.,?,.,.,13µM*,?
CN1/C(=C\C(=O)c2cncc(Br)c2)C(C)(C)c2ccccc21,-11%,-12%,i,23µM*,-30%,4%
COc1ccc(CC(=O)Oc2ccc(F)c(F)c2)cc1S(=O)(=O)N1CCOCC1,-1%,10%,i,16%,11%,5%
CCOC(=O)N1CCN(S(=O)(=O)c2c(C)nc3scc(C)n3c2=O)CC1,1%,.,.,-8%,-4%,-10%
CCN1CCN(C(=O)CN(CC)S(=O)(=O)c2ccc(F)cc2)CC1,-2%,0%,?,8%,-4%,-1%
NS(=O)(=O)c1ccc(Oc2ccc(S(N)(=O)=O)cc2)cc1,-10%,11%,i,-9%,1%,8%
COc1ccc(/C=N/Nc2cc(C)nc(-n3nc(C)cc3C)n2)c(OC)c1,-9%,16µM*,?,?,1%,?
Cc1nc(SCCC(=O)O)c2cc(-c3ccccc3)sc2n1,0%,2µM*,i,?,-46%,14%
Cc1ccc(N2CCN(C(=O)c3cc(-c4ccc(F)cc4)[nH]c3C)CC2C)cc1 (centres undefined),-14%,2%,i,?,-27%,?
CCCOc1ccc(CNC(=O)c2cc3ccccn3n2)cc1,18%,28%,i,?,-24%,?
CCCCOC(=O)c1ccc(NC(=O)c2ccc3c(c2)CCN3S(=O)(=O)c2ccccc2)cc1,0%,.,.,4%,-11%,-1%
Cc1cc(=O)oc2cc(OCC(=O)N/N=C/c3ccccc3O)ccc12,1%,-6%,i,9%,-9%,11%
CN(C)c1ccc(/C=C2/C[N+](C)(C)C/C(=C/c3ccc(N(C)C)cc3)C2=O)cc1,15µM*,-12%,13µM*,?,13µM*,0%
FC(F)(F)c1cccc(Nc2c3c(nc4ccc(Cl)cc24)CCC3)c1,-6%,.,.,?,-75%,18µM*
SMILES,A549 tox,ATXN2 expr inh,ATXN viability,Nrf2 inh,HepG2 tox,TGFb SMAD3 inh
C[C@H](NC(=O)N1CCn2c1nc1ccccc12)C(=O)NC1CCCCC1,-5%,-4%,i,1%,10%,-2%
COc1ccc(CNC(=O)Nc2nc(C(N)Cc3ccc(C(F)(F)F)cc3)cs2)cc1 (centres undefined),.,?,i,.,-94%,16µM*
CCc1nc(NCC2CC2)c2nnn(Cc3ccccc3)c2n1,.,.,i,.,-26%,-5%
Oc1ccccc1C1CC(c2cccs2)=NC(c2ccc(Cl)cc2)N1 (centres undefined),0%,?,?,11%,-93%,20µM*
COc1ccc(S(=O)(=O)N2CCCCCC2)cc1NC(=O)Cc1cc(OC)c(OC)c(OC)c1,-4%,-4%,?,-24%,-23%,0%
COc1ccccc1NC(=O)CN1CCOCC1,-14%,-31%,i,-22%,7.9µM*,0%
CCCCc1ccc(NC(=O)CSCc2cc(=O)[nH][nH]2)cc1,-2%,1%,i,.,-22%,-1%
C/C(=N\NC(=O)C1CCCN(S(=O)(=O)c2ccccc2)C1)c1ccccn1 (centres undefined),?,8.9µM*,?,12µM*,-32%,-27%
O=c1[nH]c2c(s1)C(c1ccco1)C1C3CCC(C3)C1S2 (centres undefined),-15%,1%,i,-26%,-6%,-10%
CC1(C)Cc2c(C#N)c(N)sc(=S)c2CS1,-11%,-17%,i,.,3.5µM*,-7%
CC(C)c1cc(C(C)C)c(S(=O)(=O)N2c3ccccc3[C@@]3(Br)C[C@H]4C(=O)N[C@@H](Cc5ccccc5)C(=O)N4[C@@H]23)c(C(C)C)c1,8%,3%,i,?,-4%,8.9µM*
Cc1ccc(NC(=O)CN(C)C(=O)COC(=O)c2ccc(Cl)cc2O)cc1,0%,-17%,i,13%,-2%,2%
CCC(C)c1ccc(NC(=O)COC(=O)c2nc3nccc(C)n3n2)cc1 (centres undefined),-1%,.,?,-19%,-4%,2%
Fc1ccc(-[n+]2nc(Nc3ccccc3)sc2-c2c(Cl)cccc2Cl)cc1,?,?,.,?,11µM*,?
CC(C)(C)NC(=O)C(c1ccncc1)N(Cc1cccs1)C(=O)Cn1nnc(-c2ccc(F)cc2)n1 (centres undefined),-15%,-2%,i,9.2µM*,-28%,-14%
Cc1ccc(C)c(NC(=O)COC(=O)CCC(=O)c2cccs2)c1,-2%,1%,i,1%,8%,-6%
CC(C)Cn1c(SCC(=O)Nc2cccc(S(N)(=O)=O)c2)nc2ccccc2c1=O,-20%,-15%,i,21µM*,-24%,3%
